Only a selection was taken, and hits are over-represented in it overall.
CBX7 inh = inhibitors of human CBX7 binding to H3K27me3 peptide; O95931; 66,000 tested, 1.1% active; normalised signal (fraction of DMSO) (test concentration not listed); AlphaScreen His6-CBX7 / biotin-H3K27me3 peptide binding; stronger effect = lower value; AID 1224903; in the data active means normalised signal below about 0.5
Target sequence (O95931 whole entry, looked up): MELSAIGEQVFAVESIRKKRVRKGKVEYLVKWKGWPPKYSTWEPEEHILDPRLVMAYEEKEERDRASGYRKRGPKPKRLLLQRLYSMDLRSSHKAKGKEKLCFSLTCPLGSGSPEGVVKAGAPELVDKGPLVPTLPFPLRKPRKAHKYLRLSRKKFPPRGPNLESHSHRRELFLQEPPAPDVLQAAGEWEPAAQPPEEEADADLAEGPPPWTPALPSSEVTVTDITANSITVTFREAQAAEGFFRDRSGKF
* hit, by the source's call.

Cc1cccc(OCc2nc(C#N)c(NCCc3ccccc3)o2)c1 was read as CBX7 inh 0.67.
Screening Cc1csc(NC(=O)C2CCCN2S(=O)(=O)c2ccc3c(c2)n(C)c(=O)c(=O)n3C)n1 (stereo not given) returned CBX7 inh 1.2.
For O=C(Nc1ccc(-c2noc(-c3ccccc3Br)n2)cc1)c1ccccn1 the results were CBX7 inh 0.89.
CC(C)OCCCNC(=O)C1CCC(=O)N1Cc1ccc(F)cc1 (stereo not given) was read as CBX7 inh 1.
For Cc1cc(C(=O)Nc2cccc(C(F)(F)F)c2)n(-c2ccccc2)n1 the results were CBX7 inh 1.1.
`COCc1nnc(NC(=O)c2ccc(S(=O)(=O)N(CC(C)C)CC(C)C)cc2)o1` gave CBX7 inh 0.081*.
Screening COc1ccc(OC)c(Nc2nc(-c3ccccn3)cs2)c1 returned CBX7 inh 0.38*.
`COc1ccc2c(c1)c(CC(=O)NCCOc1ccc(Cl)cc1)c(C)n2C(=O)c1ccc(Cl)cc1` gave CBX7 inh 0.91.
For O=C(C1CCN(c2ccc(N3CCOCC3)nn2)CC1)N1CCN(Cc2ccccc2)CC1 the results were CBX7 inh 0.96.
CN(c1ccccc1)S(=O)(=O)c1ccc(C(=O)Nc2nc(-c3ccccn3)cs2)cc1 was read as CBX7 inh 0.17*.
Screening COc1ccccc1Nc1nc(-c2ccc(C)cc2)nc2ccccc12 returned CBX7 inh 1.4.
O=C(CN1N=C(c2ccc(Cl)cc2)CCC1=O)NC1CCCCCC1 was read as CBX7 inh 1.
For CC1(C)CC(=O)N(CC(=O)NCCc2ccccc2)c2ccccc2S1 the results were CBX7 inh 1.
`CCOC(=O)c1[nH]c2ccc(OCc3ccccc3)cc2c1C` gave CBX7 inh 1.1.
COc1ccc(C(=O)Nc2nc(N3C(=O)c4ccccc4C3=O)n(-c3ccccc3)n2)cc1 was read as CBX7 inh 0.2*.
For CCCn1cnc2cc(NCc3ccc(OC)cc3OC)ccc21 the results were CBX7 inh 0.88.
Screening Cc1c(C(=O)O)oc2ccc(S(=O)(=O)N3CCCCCC3)cc12 returned CBX7 inh 1.1.
`c1ccc(-c2nc3ccccn3c2Nc2ccc3c(c2)OCCO3)cc1` gave CBX7 inh 1.3.
Screening COc1ccc(C(=O)Nc2nc(-c3ccccc3)cs2)cc1OC returned CBX7 inh 0.83.
Screening O=C(NCc1ccc2c(c1)OCO2)c1ccc(C#Cc2ccccc2)cc1 returned CBX7 inh 1.
For CSCC[C@@H](C(=O)Nc1ccc2c(c1)OCO2)N1Cc2ccccc2C1=O the results were CBX7 inh 0.62.
For CCCCN(CC)S(=O)(=O)c1ccc(C(=O)Nc2ccccc2-c2nc3ccccc3s2)cc1 the results were CBX7 inh 1.1.
Screening Cc1ccc(C(=O)c2oc3ccccc3c2NC(=O)c2ccccc2Cl)cc1 returned CBX7 inh 1.2.
N#Cc1nc(COc2ccc(Cl)cc2)oc1N1CCN(Cc2ccccc2)CC1 was read as CBX7 inh 0.71.
O=C(NCCC(c1ccccc1)c1ccccc1)c1cnc2ccccn2c1=O was read as CBX7 inh 1.
For COCCN(CCOC)S(=O)(=O)c1ccc(C(=O)Nc2nc(-c3ccc(C)cc3C)cs2)cc1 the results were CBX7 inh 0.88.
CC1CN(S(=O)(=O)c2ccc(C(=O)Nc3nc(-c4ccccn4)cs3)cc2)CC(C)O1 (stereo not given) was read as CBX7 inh 0.31*.
For CN(C)CCSc1nc(O)c(-c2ccccc2)c(=O)[nH]1 the results were CBX7 inh 1.
CCc1cc(-c2n[nH]c(C)c2Oc2ccccc2)c(O)cc1OC was read as CBX7 inh 0.6.
`CC(C)CCNC(=O)C1CCN(c2nc3ccccc3n2Cc2ccc(F)cc2)CC1` gave CBX7 inh 0.98.
For CCOC(=O)c1cnc2c(C)cc(C)cc2c1Nc1ccc(N2CCCCC2)cc1 the results were CBX7 inh 0.28*.
CC(C)(C)c1ccc(-c2nnc3sc(-c4ccccn4)nn23)cc1 was read as CBX7 inh 0.11*.
For O=C(O)c1cccc(Nc2nc(-c3ccccn3)cs2)c1 the results were CBX7 inh 0.15*.
`CCOc1ccc(Nc2cc(C(=O)NCc3ccc(Cl)cc3)c3ccccc3n2)cc1` gave CBX7 inh 1.
CC(C)c1ccc(CNc2ccc3oc(-c4ccccc4)nc3c2)cc1 was read as CBX7 inh 1.4.
For CC(=O)c1ccc(NC(=O)C2OC3OC(C)(C)OC3C3OC(C)(C)OC23)cc1 (stereo not given) the results were CBX7 inh 1.1.
Cc1ccc(Cn2cc(CCC(=O)NCc3ccccc3)c3ccccc32)cc1 was read as CBX7 inh 0.94.
`Cc1cccc(C)c1Nc1c(-c2cccs2)nc2ccccn12` gave CBX7 inh 1.1.
`O=C1c2ccccc2C(=O)N1c1cccc(-c2csc(Nc3ccc(Oc4ccccc4)cc3)n2)c1` gave CBX7 inh 0.74.
Screening Cc1ccc(OCc2nc(C#N)c(N3CCC(C)CC3)o2)cc1 returned CBX7 inh 0.52.
For CCCCNS(=O)(=O)c1ccc2nc(-c3cccnc3)cc(C(=O)NCc3ccc(C)cc3)c2c1 the results were CBX7 inh 1.
Screening O=C(c1cc2c(s1)-c1ccccc1OC2)N1CCCCC1 returned CBX7 inh 1.1.
Screening Cc1nc2ccc(C(=O)NCCCN(C)C)cc2nc1C returned CBX7 inh 0.98.
`CC1CCC2C(C)(CO)C(O)CCC2(C)C12CCC(C)(CO)O2` (stereo not given) gave CBX7 inh 1.
CCOc1ccc2nc(N3CCCC(C(=O)N4CCC(C(N)=O)CC4)C3)sc2c1 (stereo not given) was read as CBX7 inh 1.
For CCOc1cc(C2CC(=O)Nc3cc4c(cc32)OCO4)ccc1OC(=O)c1ccc(OC)cc1 (stereo not given) the results were CBX7 inh 0.55.
COc1ccc(C2CC(=O)N(CC(=O)Nc3cccc(F)c3)c3ccccc3S2)cc1 (stereo not given) was read as CBX7 inh 0.81.
For COc1ccc(-c2nc(-c3ccccc3)c(-c3cccs3)[nH]2)cc1 the results were CBX7 inh 0.82.
`COc1ccccc1CC(=O)Nc1ccc(-c2noc(/C=C/c3ccccc3)n2)cc1` gave CBX7 inh 1.
For COc1ccccc1CN(C)CCc1ccccn1 the results were CBX7 inh 1.
For O=C(O)c1ccc(Nc2nc(-c3ccccn3)cs2)cc1 the results were CBX7 inh 0.18*.
`O=C(CSc1nc(-c2ccccc2)cn1-c1ccc(Cl)cc1)c1ccccc1` gave CBX7 inh 0.94.
For Cc1ccccc1Nc1c(-c2ccc(N(C)C)cc2)nc2cccc(C)n12 the results were CBX7 inh 0.46*.
Screening Brc1ccc(-c2nc(-c3ccccc3)c(-c3ccc(Sc4ccccc4)cc3)[nH]2)cc1 returned CBX7 inh 0.86.
`CCCCn1cnc2cc(NCc3cccc(Br)c3)ccc21` gave CBX7 inh 0.25*.
For CCCCOCC(O)CN1CCN(C(C)=O)CC1 (stereo not given) the results were CBX7 inh 1.1.

Screening results deposited in PubChem by Bradner/Qi Labs at DFCI.
